Compound activity from PubChem BioAssay.
KLK7 zymogen act – activates the human kallikrein-7 zymogen; P49862; purified proKLK7, EDANS-DABCYL substrate fluorescence; 100% is mature enzyme control, 0% vehicle; activation, % at 7 µM; 0.9% of 370,000 active;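 active = activation above the mean of all tested compounds plus 3 SD, computed per campaign excluding outliers beyond control limits, cut at about 13% in these data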
PLC-gamma1 inh – inhibitors of human phospholipase C gamma1 | 0.84% of 370,000 active | inhibition, % at 12.2 µM | purified PLC-gamma1, fluorogenic substrate, fluorescence | P19174; in the data active = inhibition above about 9.5%
ADAM10 inh – inhibits human ADAM10; AID 720582; recombinant ADAM10, EDANS/DABCYL FRET peptide cleavage, 3 h; inhibition, % at 7 µM; 0.62% of 370,000 active; O14672;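 active = inhibition above a per-campaign cutoff equal to the mean of compounds falling between control-based bounds plus 3 SD, cut at about 20% in these data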;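 note: 0% = DMSO wells while the 100% control is not disclosed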
PLCb3 inh – PLC-beta3 (human) inhibition, primary screen. Q01970. Purified PLC-beta3, fluorogenic substrate, fluorescence. inhibition, % at 12.2 µM. 0.18% of 370,000 active. AID 720704; in the data active = inhibition above about 11%;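 note: 0% = median of compound wells on plate and 100% = full blocker control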
ADAM17 inh – inhibitors of human ADAM17. recombinant ADAM17, EDANS/DABCYL FRET peptide cleavage. AID 720648. 0.83% of 370,000 active. inhibition, % at 6.95 µM;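 active = inhibition above the mean of compounds lying between control limits plus 3 SD, set per campaign, cut at about 8.5% in these data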;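 note: 0% = DMSO-only wells as the low control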
Target sequence (P78536 215-824 limits assumed): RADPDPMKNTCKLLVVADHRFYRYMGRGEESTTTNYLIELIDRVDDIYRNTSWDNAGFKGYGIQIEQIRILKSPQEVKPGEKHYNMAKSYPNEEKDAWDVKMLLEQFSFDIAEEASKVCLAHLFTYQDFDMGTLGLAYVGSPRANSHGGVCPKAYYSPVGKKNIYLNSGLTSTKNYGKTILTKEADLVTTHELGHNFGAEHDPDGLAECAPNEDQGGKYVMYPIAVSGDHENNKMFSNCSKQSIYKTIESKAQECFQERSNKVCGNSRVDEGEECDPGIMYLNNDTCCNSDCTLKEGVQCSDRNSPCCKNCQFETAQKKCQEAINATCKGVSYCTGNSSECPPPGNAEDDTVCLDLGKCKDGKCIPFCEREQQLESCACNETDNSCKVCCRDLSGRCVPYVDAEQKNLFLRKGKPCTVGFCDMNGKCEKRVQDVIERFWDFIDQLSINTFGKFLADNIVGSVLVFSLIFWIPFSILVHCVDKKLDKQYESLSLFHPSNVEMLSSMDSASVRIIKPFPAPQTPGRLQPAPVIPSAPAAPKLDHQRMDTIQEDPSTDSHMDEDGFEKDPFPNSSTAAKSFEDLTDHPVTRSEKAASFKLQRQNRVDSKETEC
proKLK7 act conf – proKLK7 activation, confirmation; shares compounds with KLK7 zymogen act; purified proKLK7, EDANS-DABCYL substrate fluorescence; scaled: vehicle 0, mature enzyme 100; activation, % at 7 µM; 68% of 3,200 active;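 active = activation, as change over the incubation, above the mean of all tested compounds plus 3 SD, cut at about 13% in these data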
EDANS interfere – optically interferes with EDANS-DABCYL signal, flagging KLK7 hits | EDANS-DABCYL substrate fluorescence interference, no enzyme, 4 h; solvent 0%, active enzyme control 100% | activation, % at 7 µM | shares compounds with KLK7 zymogen act | AID 686952 | 80% of 3,200 active;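 active = activation above the all-compound mean plus 3 SD, ignoring values outside control-based bounds, cut at about 4.8% in these data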;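 note: value is the 4 h activation minus the activation read at time zero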
EDANS interf – optically interferes with EDANS-DABCYL fluorescence, kallikrein-7 activator counter-screen; shares compounds with KLK7 zymogen act; EDANS-DABCYL peptide fluorescence interference, no enzyme; EC50, µM; 20% of 250 active; AID 720493;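 active = compounds that raise the fluorescence signal in this interference counterscreen, with EC50 at or below 10 µM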;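 note: intact quenched peptide substrate alone read at 355 nm excitation and 520 nm emission; signal is fluorescence gain from T0 to T4 after four hours at room temperature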
Active calls of the source: *; i = inactive; nt = no result shown. Sampled rows, rich in hits. Any-hit rate of the full collection: about 2.9%.

SMILES	KLK7 zymogen act	PLC-gamma1 inh	ADAM10 inh	PLCb3 inh	ADAM17 inh	proKLK7 act conf	EDANS interfere	others
COC(=O)[C@]12C[C@H](CC(=O)N3CCSCC3)C(=O)N(Cc3ccc(Cl)cc3Cl)C1=C[C@H](COCc1ccccc1)O[C@@H]2C	0	3	10	3	8	nt	nt
CN(C(=O)C1CCCO1)c1nnc(-c2ccccn2)s1 (stereo not drawn)	98*	-16	i	-17	-143	94*	95*
CCc1cc(=O)oc2c3c(cc(OCC(=O)N[C@H](C(=O)O)[C@H](C)CC)c12)OC(C)(C)CC3	48*	i	i	i	i	49*	49*
CCCc1cc(NCCCN(C)C)n2c(nc3ccccc32)c1C#N	83*	i	i	i	i	12	20*
COc1cccc(CNC(=O)c2ccc3c(c2)N(C)CCS3)c1OC	38*	i	i	i	i	69*	47*	EDANS interf=>70
Cc1nc2cc(C(=O)N3CCN(C(=O)C(C)(C)C)CC3)ccc2n1C1CCCC1	0	1	-10	-1	-2	nt	nt
COC(=O)[C@H](C(C)C)N(Cc1cn(CC2CCCCC2)nn1)S(=O)(=O)c1ccc(F)cc1Br	0	4	4	1	4	nt	nt
CCOc1ccc(/C(O)=C2/C(=O)C(=O)N(c3ccccn3)C2c2ccc(C)cc2)c(C)c1 (stereo not drawn)	17*	-20	0	-22	-2	32*	32*
O=C(NCc1ccccc1)[C@H]1CCCN1C(=O)[C@H]1CCCN1C(=O)c1cccc(F)c1	0	0	4	2	-2	nt	nt
O=C(C[C@H]1C[C@H](C(=O)N2CCOCC2)[C@@]2(CCC3CCCC3)c3[nH]c4cc(-c5ccco5)ccc4c3CCN2C1=O)NCCN1CCOCC1	91*	-225	-289	-318	-78	90*	101*
Fc1ccccc1-c1nc2ccccc2[nH]1	0	0	-12	-3	0	nt	nt
COC(=O)C[C@H]1CC[C@@H](NC(=O)Nc2ccc(C(F)(F)F)cc2)[C@@H](CO)O1	-1	-3	-10	-1	-4	nt	nt
CNc1cccc(-c2cccc(O)c2)n1	0	2	-58	2	-14	nt	nt
CCCCCN1CCCCC(NC(=O)c2cc(OC)c(OC)c(OC)c2)C1=O (stereo not drawn)	0	-2	-2	-6	-4	nt	nt
Nc1cc2sc(-c3ccc(C(=O)O)cc3)nc2cc1Cl	51*	i	i	i	i	68*	75*
Cc1cc(C)c(C#N)c(SCC(=O)Nc2nonc2N)n1	40*	-310	-152	-429	-56	74*	72*
COc1ccc(S(=O)(=O)N2CCCCCC2)cc1C(=O)NCCc1ccccc1	0	1	-4	-2	1	nt	nt
CCc1ccc(-c2cnc3nc[nH]c(=O)c3n2)cc1	15*	i	i	i	-411	38*	39*
O=C1Nc2ccc(S(=O)(=O)NCCCO)c3cccc1c23	64*	i	i	i	-412	83*	86*
CC(=O)c1ccc(-c2cccc3nccn23)cc1	-1	-53	-10	-65	0	nt	nt
CC(C)NC(=O)CSc1ccccc1C(=O)NNC(=O)Cn1ccc(C(F)(F)F)n1	1	5	-8	-1	-2	nt	nt
Cc1ccc2c(=O)n3c(nc2c1)C(Cc1ccc(O)cc1)NC(=O)c1cccnc1-3 (stereo not drawn)	0	-1	-8	1	-2	nt	nt
O=C(CCc1nc(-c2ccc(Cl)cc2)no1)NC1CCCCC1	-1	2	-4	-4	-2	nt	nt
COc1ccc(CNC(=O)C[C@H]2C[C@H](C(=O)N3CCOCC3)[C@@]3(CCC4CCCC4)c4[nH]c5cc(-c6ccco6)ccc5c4CCN3C2=O)cc1OC	-6	-285	-208	-358	-66	nt	nt
Cc1cc(O)cc(=O)n1-c1cc(C(F)(F)F)cc(C(F)(F)F)c1	-1	-2	-2	1	-5	nt	nt
SMILES	KLK7 zymogen act	PLC-gamma1 inh	ADAM10 inh	PLCb3 inh	ADAM17 inh	proKLK7 act conf	EDANS interfere	others
Cc1csc(NC(=O)c2cc3c(s2)-c2ccccc2OC3)n1	-602	i	i	i	-402	nt	nt
COC(=O)[C@]12C[C@H](CC(=O)NCc3ccccc3)C(=O)N(Cc3ccc(Cl)cc3Cl)C1=C[C@H](C(C)C)O[C@@H]2C1CC1	0	2	9	3	0	nt	nt
CCN(CC)Cc1c(O)ccc2c(=O)c(-c3ccccc3)coc12	26*	i	i	i	-455	23*	31*
Cc1cccc(-n2c(=O)c(C#N)cc3c(=O)n4ccccc4nc32)c1	16*	-295	i	-387	i	51*	72*
CCCCN1CCS(=O)(=O)N(Cc2cn(Cc3ccccc3Br)nn2)C(C(=O)OC)C1 (stereo not drawn)	-1	1	-8	0	-4	nt	nt
Cc1ccc(-n2ncc3c2CCCC3NC(=O)CCn2ccnc2C)cc1C (stereo not drawn)	0	-2	1	-11	-2	nt	nt
CCCc1cc(NCC2CCCO2)n2c(nc3ccccc32)c1C#N (stereo not drawn)	17*	i	i	i	i	-54	-54
Cc1ccc2oc(=O)c3cc(C(=O)NCCCN4CCCC(C)C4)sc3c2c1 (stereo not drawn)	0	-10	-108	-20	-41	nt	nt
COc1ccc(C2C3=C(CCCC3=O)N(CC(=O)O)C3=C2C(=O)CCC3)cc1Cl	27*	i	i	i	i	26*	34*
COC(=O)N(C)C[C@@H]1OCc2cnnn2CCCC(=O)N([C@@H](C)CO)C[C@H]1C	0	2	-14	0	1	nt	nt
C[C@@H]1C(c2ccccc2)=NN(c2ccc(Br)cc2)[C@H]1C(=O)N1CCOC1=O	57*	-206	-353	-315	-92	-159	-147
CN(C(=O)C1CCCO1)c1nnc(-c2ccncc2)s1 (stereo not drawn)	130*	-35	i	-43	-173	167*	167*
COC(=O)c1c(C)nc2c(c(SC)nn2-c2ccccc2)c1N	0	-2	-20	-2	-5	nt	nt
O=C1OCCN1C(=O)[C@H]1[C@H](c2ccc(F)cc2)C(c2ccccc2)=NN1c1ccccc1	-67	-262	-216	-368	-57	nt	nt
CC[C@]12c3[nH]c4cc(-c5ccco5)ccc4c3CCN1C(=O)[C@@H](CC(=O)NCCc1ccccn1)C[C@@H]2C(=O)N1CCN(C(=O)c2ccco2)CC1	151*	i	i	i	-228	119*	138*
CCOc1cccc(-c2cnc3cccnn23)c1	41*	i	i	i	-236	37*	33*
Cc1cc2[nH]c(=O)c(=O)[nH]c2cc1S(=O)(=O)NC1CCC(C)CC1 (stereo not drawn)	15*	-136	-318	-198	-94	8	4.1*
COc1cc(NC(=O)C2CCCN(S(=O)(=O)c3ccc(Br)s3)C2)cc(OC)c1 (stereo not drawn)	0	2	5	-2	7	nt	nt
